# Measurements: the antibiotic and cytotoxicity screens of Wong et al. (2023)
# Screen size: about 39,000 compounds; about 3,300 (8.5%) were called active. Many of the other results were omitted from the sample, so actives are more common in it than they were.
# Test system: HepG2
# Experiment: cytotoxicity call (relative viability < 0.9)
# Details: 10 µM
row,Compound,cytotoxicity call
1,C[C@H](CO)N1C[C@H](C)[C@@H](CN(C)CC2CCCCC2)Oc2ccc(NC(=O)Nc3ccc(F)cc3)cc2CC1=O,inactive
2,C[C@@H]1CN([C@@H](C)CO)C(=O)c2cc(NS(=O)(=O)c3ccccc3)ccc2O[C@@H](C)CCCCO[C@@H]1CN(C)Cc1ccccc1,inactive
3,C[C@H](CO)N1C[C@H](C)[C@@H](CN(C)C(=O)Nc2ccc3c(c2)OCO3)Oc2ncc(-c3cccnc3)cc2C1=O,inactive
4,C[C@H]1CN([C@@H](C)CO)C(=O)c2cc(C#Cc3ccccc3)cnc2O[C@@H]1CN(C)C(=O)CCN1CCCCC1,active
5,C[C@@H]1CN([C@@H](C)CO)S(=O)(=O)c2ccc(Br)cc2O[C@H]1CN(C)C(=O)Nc1ccc2c(c1)OCO2,inactive
6,O=C1OCC=C[C@H]2O[C@@]34C=CCN(c5ccc6ccccc6c5)C(=O)[C@H]3N(CCCCCO)C(=O)[C@@H]4[C@@H]12,inactive
7,C[C@@H]1CN([C@@H](C)CO)C(=O)c2cc(-c3cncnc3)cnc2O[C@@H]1CN(C)C(=O)Nc1ccc2c(c1)OCO2,inactive
8,C[C@@H]1CN([C@H](C)CO)C(=O)c2cc(NC(=O)NC3CCCCC3)ccc2O[C@H]1CN(C)Cc1ccc(-c2ccccc2)cc1,inactive
9,Cc1ccc(S[C@]2(C(=O)NCCCN(C)C)CC(=O)N(Cc3ccccc3Cl)[C@@H]2c2ccc(CO)cc2I)cc1,inactive
10,CC12CC3CC(C)(C1)CC(N)(C3)C2.Cl,active
11,C[C@@H]1CN([C@H](C)CO)C(=O)c2cc(-c3ccc(C(=O)N(C)C)cc3)cnc2O[C@@H]1CN(C)C(=O)CN(C)C,inactive
12,C[C@H](CO)N1C[C@H](C)[C@@H](CN(C)S(=O)(=O)c2cn(C)cn2)OCc2ccccc2-c2c(n(C)c3ccccc23)C1=O,inactive
13,Cc1ccc(S(=O)(=O)Nc2ccc3c(c2)CC(=O)N([C@H](C)CO)C[C@@H](C)[C@H](CN(C)Cc2ccc(C(F)(F)F)cc2)O3)cc1,inactive
14,Nc1ncnc2c1ncn2[C@H]1O[C@@H](CO)[C@H](O)[C@@H]1O,inactive
15,COc1ccc(CN2C[C@@H](C)[C@H](OC)CN(C)C(=O)c3cc(NC(=O)c4nc5ccccc5s4)ccc3OC[C@H]2C)cc1,inactive
16,Cc1noc(C)c1S(=O)(=O)Nc1ccc2c(c1)CC(=O)N([C@H](C)CO)C[C@@H](C)[C@H](CN(C)S(C)(=O)=O)O2,inactive
17,C[C@H]1CN([C@@H](C)CO)C(=O)c2cccc(NC(=O)Nc3cccc4ccccc34)c2O[C@@H]1CN(C)C(=O)Nc1ccccc1,inactive
18,COCCOC(=O)N1C(=O)[C@@]2(c3cc(C#CC4=CCCCC4)ccc31)[C@H](C(=O)N1CCCCCCC1)[C@H]1C(=O)O[C@H](c3ccccc3)[C@H](c3ccccc3)N1[C@@H]2c1ccc(OCCO)cc1,inactive
19,C[C@@H]1CN([C@H](C)CO)C(=O)c2cccc(NC(=O)c3nc4ccccc4s3)c2O[C@@H]1CN(C)S(=O)(=O)c1cn(C)cn1,inactive
20,C[C@@H]1CN([C@@H](C)CO)C(=O)c2cc(NS(=O)(=O)c3ccc(Cl)cc3)ccc2O[C@@H](C)CCCCO[C@H]1CN(C)S(=O)(=O)c1ccccc1,inactive
21,C[C@H]1CN([C@@H](C)CO)C(=O)c2cc(NS(=O)(=O)c3ccc(F)cc3)ccc2O[C@@H]1CN(C)CC1CC1,inactive

row,Compound,cytotoxicity call
1,O=C1O[C@H](c2ccccc2)[C@H](c2ccccc2)N2[C@H]1[C@@H](C(=O)N1CCCCCCC1)[C@]1(C(=O)Nc3ccc(C#CCCO)cc31)[C@H]2c1ccc(OCCO)cc1,inactive
2,C[C@H](CO)N1C[C@H](C)[C@@H](CN(C)Cc2ccc3c(c2)OCO3)OCCCC[C@H](C)Oc2ccc(NS(=O)(=O)c3ccc(Cl)cc3)cc2C1=O,inactive
3,C[C@H](CO)N1C[C@H](C)[C@H](CN(C)Cc2ccc(C(F)(F)F)cc2)Oc2ccc(NC(=O)Cc3cn(C)c4ccccc34)cc2C1=O,inactive
4,Cn1cnc(S(=O)(=O)N2C[C@@H](O)COC[C@H]3O[C@H](CC(=O)NCc4ccc(F)cc4)CC[C@@H]32)c1,inactive
5,C[C@H]1CN([C@@H](C)CO)S(=O)(=O)c2ccc(C3=CCCC3)cc2O[C@H]1CN(C)C(=O)Cc1ccncc1,inactive
6,Cc1noc(C)c1NC(=O)N(C)C[C@H]1OCCCC[C@@H](C)Oc2ccc(NC(=O)Cc3ccccc3)cc2C(=O)N([C@@H](C)CO)C[C@@H]1C,inactive
7,C[C@H](O)C#Cc1cnc2c(c1)C(=O)N([C@@H](C)CO)C[C@H](C)[C@H](CN(C)C(=O)Nc1ccc(C(F)(F)F)cc1)O2,inactive
8,COCCNC(=O)C[C@H]1CC[C@@H]2[C@H](COC[C@@H](O)CN2C(=O)Nc2ccccc2OC)O1,inactive
9,O=C(C[C@H]1CC[C@H]2[C@@H](COC[C@@H](O)CN2S(=O)(=O)c2ccc(Cl)cc2)O1)NCc1ccncn1,inactive
10,Cc1ccc(S(=O)(=O)Nc2ccc3c(c2)C(=O)N([C@H](C)CO)C[C@H](C)[C@H](CN(C)Cc2ccc(Oc4ccccc4)cc2)O3)cc1,inactive
11,Cc1ccc(S(=O)(=O)N(C)C[C@@H]2Oc3ccc(NC(=O)Nc4ccc(C(F)(F)F)cc4)cc3C(=O)N([C@H](C)CO)C[C@H]2C)cc1,inactive
12,CCOC(=O)N1CCC(O)CC1,inactive
13,CC(C)CC#Cc1ccc2c(c1)O[C@@H](CN(C)C(=O)c1cccnc1)[C@H](C)CN([C@H](C)CO)S2(=O)=O,inactive
14,Cc1noc(C)c1NC(=O)Nc1ccc2c(c1)C(=O)N([C@H](C)CO)C[C@@H](C)[C@H](CN(C)Cc1ccncc1)OCCCC[C@H](C)O2,inactive
15,O=C(C[C@@H]1CC[C@@H](NC(=O)C2CC2)[C@@H](CO)O1)NCCCN1CCOCC1,inactive
16,CC(C)(C)[S@](=O)N1Cc2cc(C(=O)NCC(F)(F)F)nc(-c3cccc(-c4cccc(F)c4)c3)c2[C@@H]1CCO,active
17,C[C@@H]1CN([C@@H](C)CO)C(=O)c2cc(NC(=O)Nc3ccc(C(F)(F)F)cc3)ccc2O[C@@H](C)CCCCO[C@H]1CN(C)Cc1ccc(C(F)(F)F)cc1,active
18,C[C@H](CO)N1C[C@H](C)[C@@H](CN(C)C(=O)c2ccccn2)Oc2cc(Br)ccc2S1(=O)=O,inactive
19,C[C@H]1CCCCO[C@H](CN(C)Cc2ccc(C(F)(F)F)cc2)[C@@H](C)CN([C@@H](C)CO)C(=O)c2cc(NC(=O)NC3CCCCC3)ccc2O1,active
20,COc1ccc2c3c([nH]c2c1)[C@H](CO)N(C[C@]13CCN(CC1)Cc1cc(on1)-c1ccccc1)C(=O)Nc1ccc(cc1)F,inactive
21,COc1nc(N)nc2c1ncn2[C@@H]1O[C@H](CO[P@@](=O)(N[C@@H](C)C(=O)OCC(C)(C)C)Oc2cccc3ccccc23)[C@@H](O)[C@@]1(C)O,active

row,Compound,cytotoxicity call
1,COCC(=O)Nc1ccc2c(c1)OC[C@H](C)N(C(=O)Cc1cccnc1)C[C@@H](C)[C@H](OC)CN(C)C2=O,inactive
2,Cc1ccc(S(=O)(=O)Nc2ccc3c(c2)C(=O)N([C@@H](C)CO)C[C@@H](C)[C@@H](CN(C)S(=O)(=O)c2ccc(Cl)cc2)OCCCC[C@@H](C)O3)cc1,inactive
3,[N-]=[N+]=NCc1ccccc1C[C@]1(C(=O)NCc2ccccc2)N=C(c2ccc(OCCCO)cc2)O[C@H]1c1ccccc1,active
4,CCOP(=O)(CC(=O)O[C@H]1[C@H](OC(=O)Nc2ccccc2-c2ccccc2)[C@H](OC(=O)Nc2ccccc2-c2ccccc2)[C@@H](OC)O[C@@H]1COC(=O)NCCCCCC(=O)NO)OCC,active
5,C[C@H]1CCCCO[C@H](CN(C)S(=O)(=O)c2ccccc2)[C@@H](C)CN([C@@H](C)CO)C(=O)c2cc(NC(=O)Nc3ccc4c(c3)OCO4)ccc2O1,active
6,Cc1cc(NC(=O)CSc2nnc[nH]2)no1,inactive
7,O=C(NO)c1ccc(C(=O)N/N=C/[C@H](O)[C@@H](O)[C@H](O)[C@H](O)CO)cc1,inactive
8,CCS(=O)(=O)Nc1ccc2c(c1)CC(=O)N2,inactive
9,COc1ccc(NC(=O)Nc2cccc3c2O[C@@H](CN(C)Cc2ccc(Oc4ccccc4)cc2)[C@H](C)CN([C@@H](C)CO)C3=O)cc1,active
10,C[C@H]1CN([C@@H](C)CO)C(=O)c2cc(NS(=O)(=O)c3ccc(Cl)cc3)ccc2O[C@H]1CN(C)Cc1ccc(Oc2ccccc2)cc1,inactive
11,C[C@@H]1CN([C@H](C)CO)C(=O)c2cc(NC(=O)Nc3ccccc3)ccc2O[C@@H]1CN(C)Cc1ccc(C(F)(F)F)cc1,inactive
12,COc1ccc(NC(=O)Nc2ccc3c(c2)C(=O)N([C@H](C)CO)C[C@H](C)[C@H](CN(C)C(=O)Nc2cccc4ccccc24)O3)cc1,inactive
13,O=C(N[C@H]1CC[C@H](CCNS(=O)(=O)c2ccc(F)cc2)O[C@H]1CO)C1CC1,inactive
14,C[C@H](CO)N1C[C@H](C)[C@H](CN(C)Cc2ccc(C(F)(F)F)cc2)Oc2c(NS(C)(=O)=O)cccc2C1=O,inactive
15,C[C@@H]1CN([C@H](C)CO)C(=O)CCCn2nncc2CO[C@@H]1CN(C)C(=O)Nc1ccc2c(c1)OCCO2,inactive
16,Cc1cc(O[C@@H](CCC(F)(F)F)c2ccc(C(=O)NCCC(=O)O)cc2)cc(C)c1-c1ccc(C(C)(C)C)cc1,inactive
17,COc1cc2c(Oc3ccc(NC(=O)C4(C(=O)Nc5ccc(F)cc5)CC4)cc3F)ccnc2cc1OCCCN1CCOCC1,active
18,C[C@@H]1CN([C@H](C)CO)C(=O)c2cc(NC(=O)Nc3ccc(C(F)(F)F)cc3)ccc2O[C@@H]1CN(C)C(=O)NC1CCCCC1,active
19,CCN(CC)Cc1ccc(Nc2ccnc3cc(Cl)ccc23)cc1O.Cl.Cl,active
20,COC(=O)[C@H](Cc1ccccc1)N1CC(/C=C/C2CC2)=C[C@@H]1[C@@H](O)CCn1cc(-c2ccc(C(=O)NO)s2)nn1,inactive
